Assay results taken from the supplement of paper PMC12067926.
Values without a mark were called inactive.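 How the source made its calls: active = growth AUC significantly below the DMSO wells by Dunnett test; inactive = the rest.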

How the values were obtained:
Assay in all cases: relative growth (AUC of 72 h growth curve relative to DMSO control, dAUC) (ratio); higher = more growth (less inhibition), active = hit call of the paper
Details in all cases: 20 µM
[1] = system: Aeromonas 1 (Aeromonas sp. AE235)
Procedure, shortened: (§1)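 Isolates from Icelandic stream sediments and Silwood Park soil, along with whole sediment communities, were grown in Luria–Bertani medium to carrying capacity and diluted 1:100 into 96-well plates with each chemical at 20 µM (1% DMSO). A600 was measured hourly for 72 h, and values were averaged over three biological replicates. Relative growth (dAUC) is the spline-integrated growth-curve area over the mean of the DMSO controls.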

[2] = system: Aeromonas 2 (Aeromonas sobria)
Procedure, shortened: as §1

[3] = system: Aeromonas 3 (Aeromonas popoffii)
Procedure, shortened: as §1

[4] = system: Argrobacterium 1 (Agrobacterium sp.)
Procedure, shortened: as §1

[5] = system: Arthrobacter 1 (Arthrobacter humicola)
Procedure, shortened: as §1

[6] = system: Arthrobacter 2 (Arthrobacter humicola)
Procedure, shortened: as §1

[7] = system: Arthrobacter 3 (Arthrobacter sp.)
Procedure, shortened: as §1

Community 10 = system: Community 10
Procedure, shortened: as §1

Community 4 = system: Community 4
Procedure, shortened: as §1

Community 6 = system: Community 6
Procedure, shortened: as §1

Structure (SMILES) | relative growth [1] | relative growth [2] | relative growth [3] | relative growth [4] | relative growth [5] | relative growth [6] | relative growth [7] | relative growth (Community 10) | relative growth (Community 4) | relative growth (Community 6)
COC(=O)NC(=S)Nc1ccccc1NC(=S)NC(=O)OC | 0.978 | 0.978 | 0.998 | 1.02 | 0.923 | 0.973 | 1.07 | 0.99 | 0.943 | 0.97
CSc1nnc(C(C)(C)C)c(=O)n1N | 0.969 | 1.01 | 1.04 | 0.991 | 0.948 | 1.06 | 0.961 | 1.03 | 1.08 | 1.02
N#Cc1sc2c(=O)c3ccccc3c(=O)c=2sc1C#N | 0.852 | 0.905 | 1.07 | 1.09 | 0.649 (active) | 0.193 (active) | 0.557 (active) | 1.16 | 1.12 | 1.12
CCc1cc(C)cc(CC)c1-c1c(OC(=O)C(C)(C)C)n2n(c1=O)CCOCC2 | 0.987 | 0.978 | 1.02 | 0.957 | 1.01 | 0.873 | 0.917 | 0.925 | 0.852 | 0.906
COP(=S)(OC)Oc1ccc(SC)c(C)c1 | 1.02 | 0.974 | 1.03 | 1.05 | 1.17 | 0.942 | 1.01 | 0.993 | 0.985 | 1.05
O=C(O)c1nc(Cl)ccc1Cl | 0.95 | 0.943 | 0.997 | 0.946 | 1.03 | 0.895 | 0.963 | 0.892 | 0.903 | 0.972
CS(=O)(=O)c1cc(C(F)(F)F)ccc1C(=O)c1cnoc1C1CC1 | 1.02 | 1.01 | 1.04 | 1.01 | 1.1 | 1.08 | 1.04 | 1.13 | 1.14 | 1.13
COc1cc(OC)nc(NC(=O)NS(=O)(=O)c2ncccc2C(=O)N(C)C)n1 | 1.06 | 1.01 | 1.03 | 0.995 | 0.976 | 1.11 | 1.05 | 1.11 | 1.08 | 1.06
CCC(CC)Nc1c([N+](=O)[O-])cc(C)c(C)c1[N+](=O)[O-] | 0.951 | 0.973 | 0.997 | 0.993 | 0.901 | 0.884 | 1.02 | 0.687 | 0.88 | 0.917
O=C(NC(=O)c1c(F)cccc1F)Nc1ccc(OC(F)(F)C(F)OC(F)(F)F)c(Cl)c1 (configuration not stated) | 0.958 | 0.975 | 0.988 | 0.995 | 0.843 | 0.911 | 0.942 | 0.965 | 0.934 | 0.934
O=C(Nc1ccccc1-c1ccc(Cl)cc1)c1cccnc1Cl | 1.02 | 0.995 | 1.04 | 0.962 | 0.891 | 1.01 | 0.869 | 1.05 | 1.01 | 1.01
CS(=O)(=O)c1ccc(C(=O)C2C(=O)CCCC2=O)c([N+](=O)[O-])c1 | 0.965 | 1 | 0.97 | 0.959 | 1 | 1.07 | 1.02 | 1.02 | 1.06 | 1.04
CCOCn1c(-c2ccc(Cl)cc2)c(C#N)c(Br)c1C(F)(F)F | 0.988 | 0.989 | 1.01 | 0.978 | 1.14 | 0.829 | 0.987 | 0.934 | 1.07 | 0.99
CCOP(=S)(OCC)Oc1nc(Cl)c(Cl)cc1Cl | 1.05 | 1 | 1.06 | 0.979 | 1.04 | 0.994 | 1.08 |  | 0.974 | 0.953
CCN(CC)c1nc(C)cc(OP(=S)(OC)OC)n1 | 1 | 0.982 | 1.02 | 1.04 | 0.998 | 0.924 | 0.956 | 0.843 | 1.01 | 0.982
COc1cccc(C(=O)NN(C(=O)c2cc(C)cc(C)c2)C(C)(C)C)c1C | 0.951 | 0.969 | 0.979 | 0.982 | 0.98 | 0.884 | 1.02 | 0.786 | 0.822 | 0.89
Cc1ccc(/N=C/N(C)/C=N/c2ccc(C)cc2C)c(C)c1 | 0.991 | 0.995 | 1 | 0.984 | 0.964 | 0.821 | 1.04 | 0.922 | 0.905 | 0.969
COC(=O)c1ccccc1S(=O)(=O)NC(=O)Nc1nc(C)nc(OC)n1 | 1.02 | 1.01 | 1.07 | 0.964 | 1.16 | 1.14 | 1.01 | 1.23 | 1.16 | 1.12
Nc1c(Cl)c(F)nc(OCC(=O)O)c1Cl | 0.974 | 1 | 0.991 | 1.03 | 1.1 | 1.02 | 0.991 | 0.976 | 1.07 | 1.01
O=C1c2ccccc2C(=O)N1SC(Cl)(Cl)Cl | 1.04 | 0.951 | 0.992 | 1.04 | 1.04 | 0.994 | 1.1 | 0.818 | 0.962 | 0.721
CNC(=O)/C=C(\C)OP(=O)(OC)OC | 0.951 | 0.972 | 0.995 | 0.984 | 0.943 | 0.906 | 0.94 | 0.927 | 0.942 | 0.973
CC1=NNC(=O)N(/N=C/c2cccnc2)C1 | 1.04 | 1.04 | 1.04 | 0.954 | 1.13 | 1.13 | 1.05 |  | 1.1 | 1.14
COCC(C)N(C(=O)CCl)c1c(C)csc1C (configuration not stated) | 0.991 | 0.984 | 0.964 | 1.02 | 0.907 | 0.814 | 1.05 | 0.97 | 0.913 | 0.975
CC(C)N1C(=O)N(c2ccccc2)CS/C1=N\C(C)(C)C | 1.04 | 1.1 | 1.01 | 1.07 | 0.994 | 0.59 (active) | 0.868 | 0.858 | 1.02 | 1.02
COCC(=O)N(c1c(C)cccc1C)C(C)C(=O)OC (configuration not stated) | 1.03 | 1.04 | 1.04 | 1.01 | 0.944 | 0.862 | 0.994 | 1.06 | 1.05 | 1.03
CC1(C)C(C=C(Cl)Cl)C1C(=O)OC(C#N)c1ccc(F)c(Oc2ccccc2)c1 (configuration not stated) | 0.997 | 1 | 1.07 | 1.03 | 1.19 | 0.879 | 0.946 |  | 0.954 | 0.928
CC(C)(C)c1ccc(CSc2cnn(C(C)(C)C)c(=O)c2Cl)cc1 | 1.02 | 0.975 | 1.03 | 1.01 | 1.02 | 0.875 | 0.98 | 0.941 | 1.01 | 1.04
CCOc1ccc(C(C)(C)COCc2cccc(Oc3ccccc3)c2)cc1 | 1.01 | 1.02 | 1.02 | 1.04 | 1.01 | 0.801 | 0.816 | 1.02 | 0.901 | 0.979
